Where “and” joins values, the source holds several entries; their conditions need not be identical. Equal entries are not always repeated. The campaign covered roughly 16,000 compounds. About 4,000 (25%) were called active. Not shown: some 26% with an inconclusive outcome. The list is a sample of the results. Unmarked numbers belong to inactive results. Calls come from the whole dose curve; as a rule, active = well fitted curve in the direction sought with a large enough effect; inconclusive = small, poorly fitted or top-dose-only effect, or effect the other way; inactive = no such curve, though single readings can be large or run the other way.
What follows are compounds tested against Cytochrome P450 2C9 (Homo sapiens) (UniProt P11712) (assay: Cytochrome panel assay with activity outcomes). Conditions: recombinant CYP, pro-luciferin dealkylation, luminescence, p450-cyp2c9; series mostly up to 57.1 µM; activity, negative = inhibition: at the top concentration.
Chain of Cytochrome P450 2C9 (Homo sapiens) (P11712 whole entry, looked up): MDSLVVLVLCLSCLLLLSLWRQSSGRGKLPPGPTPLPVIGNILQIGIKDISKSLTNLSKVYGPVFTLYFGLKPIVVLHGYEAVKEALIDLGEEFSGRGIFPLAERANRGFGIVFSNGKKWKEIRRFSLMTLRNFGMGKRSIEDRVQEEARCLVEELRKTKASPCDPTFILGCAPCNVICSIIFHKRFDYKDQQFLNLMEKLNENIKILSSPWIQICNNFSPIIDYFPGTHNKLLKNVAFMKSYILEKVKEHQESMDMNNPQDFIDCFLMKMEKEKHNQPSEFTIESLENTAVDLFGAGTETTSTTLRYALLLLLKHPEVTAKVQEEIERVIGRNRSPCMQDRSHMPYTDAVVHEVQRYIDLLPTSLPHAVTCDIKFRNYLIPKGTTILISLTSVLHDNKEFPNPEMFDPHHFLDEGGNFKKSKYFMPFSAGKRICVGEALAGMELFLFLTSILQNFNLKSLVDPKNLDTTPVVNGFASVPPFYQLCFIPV
In the case of N#Cc1ccc(C(=O)Nc2ccc(N3CCN(C(=O)c4ccco4)CC3)cc2)c(F)c1, the “activity, negative = inhibition” value is reported as -19.7%.
With COc1ccccc1N1CCN(CCCCN2C(=O)CCC2=O)CC1 the AC50 was 3.98 µM (active).
For COC(=O)C1CC1C(NC(=O)[C@@H]1CCCN1)c1ccccc1 (stereo not given in full), the “activity, negative = inhibition” value was -23.5%.
In the case of Cc1ccc(N2C(=O)C(Cl)=C(NCc3ccccc3)C2=O)c(C)c1, the AC50 is reported as 5.62 µM (active).
In the case of CC(C)C(NC(=O)C1CCCCC1)C(=O)NCc1ccccn1 (stereo not given), the “activity, negative = inhibition” value is reported as -22.3%.
In the case of Cc1ccc(N=Nc2ccc(N)cc2C)c(S(N)(=O)=O)c1, the activity, negative = inhibition is reported as -8.16% [at 11.4 µM].
CN1CCCC1CCNC1C2CC3CC(C2)CC1C3 (stereo not given) was tested, and the AC50 was “inactive”.
CS(=O)(=O)Nc1cccc(-c2nc(N3CCOCC3)c3ccccc3n2)c1 gave an activity, negative = inhibition of -0.621% [at 2.29 µM].
In the case of c1ccc2c(CSc3nnc(-c4ccncc4)o3)cccc2c1, the AC50 is reported as 0.178 µM (active).
With CC(CCC(=O)O)(c1cc(Br)c(O)c(Br)c1)c1cc(Br)c(O)c(Br)c1 the AC50 was 3.16 µM (active).
Compound Cc1cc2nc3[nH]c4c(Cl)cc(Cl)cc4c3nc2cc1C has an activity, negative = inhibition of -11.6% [at 11.4 µM].
For Cc1ccc(C(=O)c2cn[nH]c2-c2cc(Cl)ccc2O)cc1, the AC50 was 2.24 µM (active).
Work on C=CC1=C(C(=O)O)N2C(=O)[C@@H](NC(=O)/C(=N\OCC(=O)O)c3csc(N)n3)[C@@H]2SC1 yielded an activity, negative = inhibition of 6.6% [at 25.6 µM].
CS(=O)(=O)N1CCC2(CCN(C(=O)Nc3cccc(F)c3)CC2)CC1 was tested, and the “activity, negative = inhibition” value was -4.47%.
For CN1CCN(c2ncc3nc(-c4cc(F)cc(F)c4)c(=O)n(CCc4ccccc4)c3n2)CC1, the “activity, negative = inhibition” value was -4.14%.
In the case of CCOC(=O)C1CCCN(C(=O)c2sc3nc(-c4ccc(OC)cc4)cn3c2C)C1 (stereo not given), the AC50 is reported as 4.47 µM (active).
For O=C(/C=C/c1ccco1)Nc1ccc(Oc2ccccc2)cc1, the AC50 was 5.01 µM (active).
CC(C)CO/N=C1/C[C@@H](O)[C@@H](O)[C@@H]2[C@@H]3C(=O)N(C[C@@H]4CCCO4)C(=O)[C@H]3CC[C@@H]12 gave an activity, negative = inhibition of 18.7% [at 11.4 µM].
In the case of CN(CCO)c1cc(Sc2nc3ccccc3s2)c2nonc2c1[N+](=O)[O-], the AC50 is reported as 3.55 µM (active).
For CCC(=O)Nc1ccc2c(c1)C(=O)c1ccccc1C2=O, the AC50 was 3.16 µM (active).
For CS(=O)(=O)Nc1ccc(S(=O)(=O)N2CCOCC2)cc1, the “activity, negative = inhibition” value was -26.6%.
For O=C1c2cccc3c(Nc4ccccc4Cl)c([N+](=O)[O-])cc(c23)C(=O)N1CCO, the AC50 was 2.82 µM (active).
CNC(=O)c1c(I)c(C(=O)NCC(=O)Nc2c(I)c(C(=O)O)c(I)c(C(=O)NCCO)c2I)c(I)c(N(C)C(C)=O)c1I gave an activity, negative = inhibition of -7.59% [at 25.6 µM].
For CN(C(=O)CC(NC(=O)c1ccccc1)(c1ccccc1)c1ccccc1)c1ccccc1, the AC50 was 15.8 µM (active).
With O=c1c(-c2ccc(Cl)cc2)nc2cnc(N3CCOCC3)nc2n1C1CC1 the “activity, negative = inhibition” value was -5.18%.
NC(N)=N[C@H](CCC(=O)O)C(=O)O was tested, and the “activity, negative = inhibition” value was 18.9%.
With CC(=O)N1CCN(c2nc(C)nc3sc4c(c23)CCC(C)C4)CC1 (stereo not given) the AC50 was 14.1 µM (active).
Cc1cnc(CNc2ncnc3ccc(-c4ccc(N(C)C)cc4)cc23)cn1 gave an activity, negative = inhibition of -3.84% [at 2.29 µM].
Work on C#CCCCO/N=C1/C[C@@H](O)[C@@H](O)[C@@H]2[C@@H]3C(=O)N(CC)C(=O)[C@H]3CC[C@H]12 yielded an activity, negative = inhibition of 3.17% [at 11.4 µM].
Work on COc1ccc(O[C@H]2C=C[C@@H](c3ccccc3)O[C@H]2COC(=O)CC/C(C)=N/O[C@@H]2O[C@H](COC(C)=O)[C@H](OC(C)=O)[C@H](OC(C)=O)[C@H]2OC(C)=O)cc1 yielded an activity, negative = inhibition of -25.6% [at 11.4 µM].
With COc1ccc(CNCCC(c2ccc(OC(C)C)cc2)C(C)C)cc1OC (stereo not given) the “activity, negative = inhibition” value was -47.4%.
In the case of COC(=O)[C@@H]1C[C@H]1[C@@H](NC(=O)c1cc(C)nn1C)c1ccccc1, the “activity, negative = inhibition” value is reported as -53.8%.
In the case of CCN(CC)c1ccc(NC(=O)CN2CCN(c3ccccc3F)CC2)cc1, the AC50 is reported as 11.2 µM (active).
COc1ccccc1N1CCN(CCN(C(=O)C2CCCCC2)c2ccccn2)CC1 was tested, and the “activity, negative = inhibition” value was -3.2%.
Cc1noc(C)c1C(=O)N1CCC[C@@]2(CCN(Cc3cc(C(F)(F)F)cc(C(F)(F)F)c3)C2)C1 was tested, and the “activity, negative = inhibition” value was 15.9%.
In the case of O=C(O)[C@H]1C[C@H](C(=O)O)N1, the “activity, negative = inhibition” value is reported as 24.8%.
In the case of CO[C@@H]1COC(=O)[C@H](Cc2ccccc2)NC(=O)C/C=C\[C@@H](C)[C@H](OC)COC(=O)[C@@H](C)NC(=O)C/C=C\[C@H]1C, the activity, negative = inhibition is reported as -11.8% [at 11.4 µM] and -14.5% [at 11.4 µM].
Compound c1cncc(CNCc2cccnc2)c1 has an activity, negative = inhibition of 16% [at 11.4 µM].
With O=C(CSCc1ccccc1Cl)NNC(=S)Nc1ccccc1 the AC50 was 2.51 µM (active).
COn1c(SCc2cccc(Cl)c2)nc2ccccc2c1=O was tested, and the AC50 was 1.78 µM (active).
Cc1ccc(OCC(=O)NNC(=O)CCc2ccccc2)cc1 was tested, and the “activity, negative = inhibition” value was -12.1%.
With C[C@H]1COC(=O)[C@H](Cc2ccccc2)NC(=O)[C@@H](C)COC(=O)[C@H](Cc2ccccc2)NC1=O the “activity, negative = inhibition” value was -8.11% [at 11.4 µM].
COc1ccccc1CCn1c(=O)c(-c2ccc(F)cc2)nc2cncnc21 was tested, and the AC50 was 3.98 µM (active).
For COc1cccc(Cn2c(=O)cnc3cnc(N(C)C)nc32)c1, the AC50 was 12.6 µM (active).
Work on Clc1ccccc1-c1cc(NCCN2CCOCC2)ncn1 yielded an activity, negative = inhibition of 16.8% [at 2.29 µM].
O=C(Nc1nc2ccccc2n1Cc1ccccc1)c1ccc(COc2ccccc2[N+](=O)[O-])o1 was tested, and the AC50 was 2 µM (active).
In the case of CCOC(=O)N/N=C1/C[C@@H](O)[C@@H](O)[C@@H]2[C@@H]3C(=O)N(CC)C(=O)[C@H]3CC[C@H]12, the activity, negative = inhibition is reported as 8.47% [at 11.4 µM].
Cc1cc(C)c2c(=O)[nH]c(SCC(=O)N(C)C)nc2n1 was tested, and the “activity, negative = inhibition” value was -5.89%.
c1ccc(C2OCC3(CO2)COC(c2ccccc2)OC3)cc1 (stereo not given) was tested, and the “activity, negative = inhibition” value was -37.5%.
C=CCN(CC=C)C(=S)Nc1ccccc1 was tested, and the “activity, negative = inhibition” value was -11.8%.
In the case of COc1ccc2[nH]cc(CCNc3cc(-c4ccoc4)ncn3)c2c1, the activity, negative = inhibition is reported as -23.3% [at 2.29 µM].
For CCc1c(C(C)O)oc2ccc3c(C)cc(=O)oc3c12 (stereo not given), the AC50 was 7.94 µM (active).
With O=S(=O)(O)[C@@H](c1ccccc1)[C@@H](O)c1ccccc1 the “activity, negative = inhibition” value was 3.25% [at 11.4 µM].
CCN(CC)C(=O)CSc1nc(O)cc(=O)n1CC was tested, and the “activity, negative = inhibition” value was -12.4%.
In the case of Cc1cccc(CNc2cc(-c3c(C)noc3C)ncn2)c1, the “activity, negative = inhibition” value is reported as -2.84% [at 2.29 µM].
For COc1ccc(N(CC(=O)Nc2cccc(C)c2)S(=O)(=O)c2c(C)n[nH]c2C)cc1, the AC50 was 1.41 µM (active).
For CC(C)OC(=O)C(C#N)c1nc2ccccc2nc1N1CCN(Cc2ccccc2)CC1 (stereo not given), the AC50 was 2.82 µM (active).
For O=c1c(-c2ccc(F)c(F)c2)nc2cncnc2n1Cc1ccccc1Cl, the AC50 was 5.01 µM (active).
For CN1CC(c2ccccn2)C2(SC(=S)N(Cc3ccccc3)C2=O)C12C(=O)Nc1ccccc12 (stereo not given), the AC50 was 4.47 µM (active).
CCN1CNC(=S)N(c2cc(C)ccc2C)C1 was tested, and the “activity, negative = inhibition” value was 0.18%.
C[C@@H]1/C=C\CC(=O)OC[C@H]2O[C@@H](C=C[C@@H]2O)[C@H](C)/C=C\CC(=O)OC1 gave an activity, negative = inhibition of -2.72% [at 11.4 µM].
For Cn1cccc1C(=O)N1CCC2(CC1)CN(C(=O)Nc1ccccc1)C2, the “activity, negative = inhibition” value was 8.52%.
Cc1ccc(NC(=O)CCc2c(C)nc3ncnn3c2C)nc1 was tested, and the “activity, negative = inhibition” value was -5.57%.
Clc1ccccc1-c1nccc(NCCN2CCOCC2)n1 gave an activity, negative = inhibition of 29.8% [at 2.29 µM].
In the case of CC(C)(C)n1nnnc1C(c1cccnc1)N(Cc1ccccc1)Cc1ccco1 (stereo not given), the AC50 is reported as 3.98 µM (active).
CC(=O)Nc1c(S(=O)(=O)c2ccccc2)c2nc3ccccc3nc2n1Cc1ccccc1 was tested, and the AC50 was 8.91 µM (active).
Work on CN[C@@H](c1ccncc1)[C@@H](NC)c1ccncc1 yielded an activity, negative = inhibition of -8.04% [at 11.4 µM].
For O=C(O)[C@@H]1CCCNC1, the activity, negative = inhibition was 16.7% [at 25.6 µM].
NS(=O)(=O)c1ccc(N=Nc2nc3[nH]c(=O)[nH]c(=O)c3[nH]2)cc1 gave an activity, negative = inhibition of 0.503% [at 11.4 µM].
For CCOc1cc(/C=C2/C(=N)N3C=CSC3=NC2=O)ccc1OCCCOc1ccccc1C, the AC50 was 0.631 µM (active).
With N#CC(c1ccc(Cl)cc1)(c1ncc(C(F)(F)F)cc1Cl)N1CCOCC1 (stereo not given) the AC50 was 10 µM (active).
In the case of COc1ccc(-c2cc(C(=O)NCc3cccnc3)no2)cc1OC, the “activity, negative = inhibition” value is reported as 23.4%.
CC(/C=N/NC(=O)c1cccc([N+](=O)[O-])c1)=C\c1ccccc1 was tested, and the AC50 was 0.355 µM (active).
O=C(c1cnccn1)N1CCC2(CC1)CCN(c1ncccn1)CC2 was tested, and the “activity, negative = inhibition” value was 4.53%.
Compound O=C1c2ccccc2C(=O)C1c1ccccc1 has an activity, negative = inhibition of -10.8% [at 25.6 µM].
In the case of CCOc1ccc(C(=O)NC(=S)N(Cc2ccccc2)Cc2ccccc2)cc1, the AC50 is reported as 10 µM (active).
In the case of COc1ccccc1CNC(=O)CSc1nc2nc(C)cc(C)n2n1, the “activity, negative = inhibition” value is reported as 43.7%.
Cc1noc(C)c1-c1nccc(Nc2ccc(F)cc2)n1 showed an activity, negative = inhibition of 25.8% [at 2.29 µM].
For C[C@H](Nc1ncnc2sc3c(c12)CCC3)C(=O)O, the “activity, negative = inhibition” value was -3.13%.
CCCCCCCCOC1OC(CO)C(O)C(O)C1NC(C)=O (stereo not given) was tested, and the “activity, negative = inhibition” value was 11.5%.
Work on C[C@@H](CSC(=N)N)C(N)=O yielded an activity, negative = inhibition of -9.17% [at 11.4 µM].
In the case of COc1cc(Cl)c(CC(=O)c2c[nH]c3ccccc23)cc1OC, the activity, negative = inhibition is reported as -14.5% [at 11.4 µM].
O=C(N/N=C/c1ccc(Cl)cc1Cl)c1cccc(F)c1 was tested, and the AC50 was 15.8 µM (active).
Work on CNc1ncnc2c1ncn2[C@@H]1O[C@H](CO)[C@@H](O)[C@@H]1O yielded an activity, negative = inhibition of -2.78% [at 25.6 µM].
With Nc1ccccc1C#Cc1ccccc1 the AC50 was 7.94 µM (active) and 14.1 µM (active).
In the case of N#Cc1c(NC(=O)C2CC(c3ccccc3Cl)=NO2)sc2c1CCC2 (stereo not given), the AC50 is reported as 0.708 µM (active).
For CC(=O)Oc1ccc2ccccc2c1C(NC(=O)Cc1ccccc1)c1ccc(Cl)cc1 (stereo not given), the AC50 was 1.78 µM (active).
For Cn1c(=O)c(-c2ccc(Cl)cc2)nc2cnc(OCc3ccccc3)nc21, the “activity, negative = inhibition” value was 9.78%.
COc1ccc(C(=O)[C@H](Br)[C@H](Br)C(=O)O)cc1 showed an activity, negative = inhibition of -11.2% [at 11.4 µM].
Cc1cccc(C)c1NC(=O)C[N+](C)(C)C was tested, and the “activity, negative = inhibition” value was -10.4%.
In the case of CCOc1ccc2[nH]c(=O)c(CN(CCc3ccccc3)C(=O)N3CCOCC3)cc2c1, the AC50 is reported as 7.08 µM (active).
For C[C@@H](C(=O)Nc1ccc2ccccc2c1)[C@H]1C[C@]1(C)[C@H](NP(=O)(c1ccccc1)c1ccccc1)c1ccccc1, the AC50 was 3.16 µM (active).
COCCn1c(=O)c(-c2ccccc2)nc2cnc(Nc3cccc(OC)c3)nc21 was tested, and the “activity, negative = inhibition” value was -9.31%.
With COCC(=O)N1CCC2(CCN(Cc3ccncc3)CC2)CC1 the AC50 was 0.398 µM (active).
With C[C@@H](C(=O)Nc1ccc2ccccc2c1)[C@@H]1C[C@@]1(C)[C@@H](NC(=O)OCc1ccccc1)c1ccccc1 the “activity, negative = inhibition” value was 6.52%.

— PubChem BioAssay AID1851 (National Center for Advancing Translational Sciences (NCATS), 2009)
% is set by controls: 0 for no effect and ±100 for the full control effect.
